INHIBITION data for 58 compounds are collected here from ChEMBL document CHEMBL4513216, “Probing the Open Global Health Chemical Diversity Library for Multistage-Active Starting Points for Next-Generation Antimalarials” (ACS Infect Dis, 2020).

Screen size: about 69,000 compounds; about 8,600 (12%) showed an effect of 50% or more. For the sample, strong results were picked, then their nearest neighbours and some compounds at random.

The subject of this test is Plasmodium berghei. Briefly: Screen against P. berghei liver stage (PbLuc), transformed with Luciferase, at 10uM. Type of test: functional, HepG2. The conditions noted are these: tested at 10 uM.
In the case of `O=C(NC1CC1)N1CCC2(CC1)C(=O)NCCN2Cc1ccccc1`, the INHIBITION is recorded as 30.9%. Next, `Cc1nn(C)c(Cl)c1S(=O)(=O)N(C)C`: 12.3%. For `O=C(NC1CC1)N1CCc2ccc(=O)n(CCN3CCCC3)c2CC1`, the INHIBITION amounted to 61.5%. As for `O=C(COCc1ccccc1)N1CCCn2cncc2C1`, the figure is 14.5%; as for `O=C(COc1coc(CN2CCCCC2)cc1=O)c1ccc(Cl)cc1`, 38.3%; as for `COc1ccc(C)cc1CC(=O)NS(=O)(=O)c1ccc(C(N)=O)cc1`, -2.19%. As for `Cc1cnn(CC2CN(CC(=O)Nc3cccnc3)CCO2)c1` (stereo not drawn), the figure is 67.5%; as for `O=C(CCN1CCOCC1)NC(Cc1ccsc1)c1nccs1` (stereo not drawn), 5.055%; as for `CN(CCn1ccc2ccccc21)C(=O)CS(C)(=O)=O`, 34.1%. Next, `CCc1ncc2c(n1)CN(c1cc(NC3CC3)nc(N)n1)C2`: -49.6%; `COCCn1c(=O)n(C)c(=O)c2ccc(C3CCC(CN)CC3)nc21` (stereo not drawn): 36.1%; `CC(=O)N1N=C(c2ccccc2)OC1C(=O)N(C)CCc1ccccc1` (stereo not drawn): 38.2%. For the compound `Cc1noc(C)c1CN1CCC2(CC1)CN(c1ccccn1)CCO2`, the INHIBITION was -40.4%. Turning to `CC(C)n1nc(CN2CCOCC2)c2c1CN(Cc1ccsc1)C2`, the INHIBITION was -18.2%. Next, `CC[C@H]1N(CC2CCOCC2)CCC[C@]12CCC(=O)N2`: 27.5%. Next, `Cc1nnc(C(C)NCC2(c3ccc(Cl)cc3)CCCC2)o1` (stereo not drawn): 18.2%. As for `Cc1cccc(C)c1NC(=O)c1cccc(N(C)S(C)(=O)=O)c1C`, the figure is 16.1%; as for `COc1nc2ccn(CCc3cc(O)nc(C)n3)c(=O)c2cc1C#N`, 58.3%; as for `CCN(CC)C(=O)[C@@H]1C[C@@H](N)CN1c1nc(N(C)C)nc(C)c1C`, 62.6%.

For `CN(Cc1nccn1CC(F)(F)F)C(=O)c1cccc(N(C)C)c1`, the INHIBITION is given as -15.7%. As for `Cc1cscc1C(=O)Nc1cc(CSCCO)ccn1`, the figure is 52.2%; as for `COc1ccccc1C(=O)NC[C@H]1COCc2nc3c(C)cccc3n21`, 50.2%. Next, `Cc1nc(CN2CCO[C@@H]3CN(Cc4ccccn4)CC[C@@H]3C2)cs1`: 42.3%; `Cc1nc(C)c(CC(=O)Nc2nc(C)c(C)s2)c(=O)[nH]1`: 21.1%; `CC(C)c1noc(CN(Cc2cccs2)C2CC2)n1`: 41.8%. As for `CCc1nnc2n1CCN(C(=O)C(C)Oc1ccc(C#N)cc1)C2` (stereo not drawn), the figure is -48.3%. For the compound `Cc1ccc(C)c(C(=O)NC2CCC(N3C(=O)CCC3=O)CC2)c1` (stereo not drawn), the INHIBITION is recorded as -56.4%.

Turning to `O=C1[C@H]2CN(S(=O)(=O)c3ccccc3)C[C@H]2CN1Cc1cccnc1`, the INHIBITION was -29%. With `Cc1nc(N2CCOCC2)sc1C(=O)NCC(C)(C)N1CCCCC1`, the INHIBITION was -4.87%. Next, `CCOCCC1(CNC(=O)c2ccncc2)CCC1`: -37.7%; `O=C(c1nc(Cc2c[nH]c3ccccc23)no1)N1CCCC1`: 25.2%. Take `COc1ccc2c(c1)C1(CCN(Cc3cccnc3)CC1)N(C)CC2`: the INHIBITION was determined as -27.4%. Next, `CCCN(CCc1ccccn1)C(=O)CCc1cnn(C)c1`: 65.2%. On to `O=C1CC2(CCN(CC3CCOC3)CC2)CN1Cc1cc(F)cc(F)c1` (stereo not drawn), for which the INHIBITION is on record as 46.8%. Next, `Cn1cc(C(=O)N2CCCC(c3cc(O)n(C)n3)C2)cn1` (stereo not drawn): 19.6%; `O=C(O)c1ccccc1CN1CCC(c2ccnc3ccnn23)CC1`: -9.32%. As for `CC(C)N(CCNC(=O)c1[nH]nc2ccc(I)cc12)C(C)C`, the figure is 58.2%; as for `COCC(=O)NC(C)c1sc(-c2ccccc2F)nc1C` (stereo not drawn), 84.2%. As for `CN(Cc1ccccc1)CC(O)Cn1cnc2cc(F)ccc2c1=O` (stereo not drawn), the figure is -8.7%; as for `COCC(NC(=O)c1cc(C)n(C)n1)c1cccc(C(F)(F)F)c1` (stereo not drawn), -0.532%.

As to `CCCc1noc(CCC(=O)N2CCCC2c2cccs2)n1` (stereo not drawn), the INHIBITION is listed as 29.7%. As for `Cc1cnn(CC2CCCCN2CC(=O)Nc2cccnc2)c1` (stereo not drawn), the figure is 33.4%.

For `CC(C)(C)OC(=O)N(CCNS(=O)(=O)N1CCOCC1)C1CC1`, the INHIBITION was found to be -28%.

Consider `CCc1nccn1-c1cncc(C2CCCN2Cc2ccc(F)cc2)n1` (stereo not drawn), for which the INHIBITION was 31.1%. As to `CCN1CCC2(CC1)C(=O)N(c1ccc(C)nc1)CCN2CC(C)C`, the INHIBITION came out at 36.4%. Next, `Cc1ccc(CN2CCCC3(CCN(Cc4ccoc4)CC3)C2)cc1`: 82.8%; `COc1ccc(C[C@H]2CNCC[C@@H]2OCC2CC2)cc1`: -51.6%. Next, `CC(C#N)CSc1ccccc1NCC(=O)NC(=O)NC(C)(C)C` (stereo not drawn): 61.3%. As for `CSCC(CCO)NC(=O)Nc1cccc(Br)c1` (stereo not drawn), the figure is -4.94%. As for `Cc1ccc(CN(CCN(C)C)C(=O)Nc2cnn(C)c2)s1`, the INHIBITION is given as 46.4%. With `CC(C)N1CCOC(CC(=O)N2CCCN(c3ccc(F)cc3)CC2)C1` (stereo not drawn), the INHIBITION is on record as 22.1%. Next, `COc1ccc2c(c1)OCC(Cc1ccc(N)cn1)C2` (stereo not drawn): -93%. Next, `NC(=O)c1cc(C2CCCN(CCc3ccc4c(c3)CCO4)C2)n[nH]1` (stereo not drawn): 74.3%; `Cc1csc([C@H]2C[C@@H]3CCN(C(=O)c4ccnnc4)C[C@H]3O2)n1`: 4.61%; `O=c1occ(CN2CCOCC2)c(O)c1CN1CCOCC1`: 3.19%. As for `Cc1ccc(C(=O)N2CC(c3cccnc3)C2)cc1N1CCNC1=O`, the figure is 56.7%; as for `COCC1CN(S(=O)(=O)Cc2ccc(C)cc2)Cc2c1cnn2C` (stereo not drawn), -0.554%; as for `COc1ncccc1NC(=O)N(Cc1ccco1)C1CC1`, -18%.
